Laboratory results published in PubChem BioAssay (Tox21).
Results filed as inconclusive are left out. Activity calls are given as the source filed them. The call rests on the fitted dose curve.

Assay: qHTS assay to identify small molecule agonists of H2AX - cell viability counter screen (AID 1224847); further: nearly all actives have a fitted effect of over 30% in size; on activity change, negative = cytotoxicity: top concentration of the series differs between compounds
Settings: CHO-K1 viability, CellTiter-Glo luminescence, 3 h; series mostly up to 154 µM; activity change, negative = cytotoxicity: at the top concentration
Text: National Center for Advancing Translational Sciences [NCATS]
NIH Chemical Genomics Center [NCGC]
U.S. Environmental Protection Agency [EPA]
National Institutes of Environmental Health Sciences [NIEHS]
National Toxicology Program [NTP]
U.S. Food and Drug Administration [FDA]
HTRF phospho-H2AX (Ser139) assay (Cisbio Bioassays, US) enables the quantitative detection of the histone variant H2AX when phosphorylated on serine 139. When double-stranded DNA breaks, either by ionizing radiation or endogenous physiological processes, H2AX becomes phosphorylated at Ser139. This phospho-Ser139 serves as a sensitive biomarker for the detection of such breaks, localizing the site of DNA repair. So, HTRF phospho-H2AX Ser139 is a pertinent assay to study genome stability, the cell cycle, DNA repair, and it serves as a biomarker for cancer, and to understand aging. Wild type CHO-K1 cells were used to identify the inducers of Phospho-H2AX Ser 139 from the Tox21 compound collections. Also cytotoxicity of the Tox21 10K compound library against the CHO-K1 cell line was tested by measuring the cell viability using CellTiter-Glo assay (Promega, Madison, WI).
Tox21 Assay Protocol Summary:
The CHO-K1 cells suspended in culture medium containing 10% FBS were dispensed at 1000 cells/ 3 ul/well in 1536-well white wall/solid bottom plates (Greiner Bio-One North America, NC) using a Multidrop Combi (Thermo Fisher Scientific Inc., Waltham, MA). After the assay plates were incubated at 37C overnight, 23 nl of compounds at 15 concentrations (from 5-48 columns) or positive control (from 1 to 4 columns) were transferred to the assay plates using a Pintool station (Wako, San Diego, CA) into each well resulting in a final DMSO concentration of 0.76%. After 3hr incubation at 37C, 3 uL/well CellTiter-Glo luminescent cell viability reagent (Promega Corporation, Madison, WI) was added using a Flying Reagent Dispenser (FRD) (Aurora Discovery, CA). After incubation at room temperature for 30 min, the luminescence intensity was read using a ViewLux plate reader (PerkinElmer, Waltham, MA).
On the % scale 0 is the no-effect control and ±100 the full control effect; potency means the concentration at half of the fitted maximal effect.

SMILES | activity change, negative = cytotoxicity | Potency
CCOc1ccc2[nH]cc(C(=O)NCc3ccccc3)c(=O)c2n1 | -12.3% (inactive) | –
CC(=O)O[C@H]1C[C@@H]2CC[C@@H]3[C@H](CC[C@@]4(C)[C@H]3C[C@H]([N+]3(C)CCCCC3)[C@@H]4OC(C)=O)[C@@]2(C)C[C@@H]1N1CCCCC1 | -4.26% [at 70.9 µM] (inactive) | –
O=C(O)c1cccc(N(Cc2cccnc2)c2ccc(OC(F)F)c(OC(F)F)c2)c1 | 2.2% (inactive) | –
c1ccc(OCc2ccc(CCCN3CCOCC3)cc2)cc1 | -0.812% [at 70.9 µM] (inactive) | –
NC[C@H]1O[C@H](O[C@H]2[C@H](O)[C@@H](O[C@H]3O[C@H](CO)[C@@H](O)[C@H](N)[C@H]3O)[C@H](N)C[C@@H]2N)[C@H](O)[C@@H](O)[C@@H]1O | 4.56% [at 14 µM] (inactive) | –
Cc1cc(CC(=O)O)c(C)n1-c1ccc(Cl)cc1 | 2.26% [at 70.9 µM] (inactive) | –
CCCCOC(=O)/C=C\C(=O)OCCCC | 1.22% (inactive) | –
CC(C)(C)c1cc(O)c(C(C)(C)C)cc1O | -6.5% (inactive) | –
O=C(O)C1CCC(C(=O)O)CC1 (stereo not given) | -0.0888% (inactive) | –
O=C(CC(=O)c1ccccc1)c1ccccc1 | -6.88% (inactive) | –
NCCCN(CCO)CCO | 4.03% (inactive) | –
CCCCCCCCCCCCCCCC(=O)OC/C=C(C)/C=C/C=C(C)/C=C/C1=C(C)CCCC1(C)C | -1.52% (inactive) | –
CC(=O)NCCCS(=O)(=O)O | 4.25% [at 70.9 µM] (inactive) | –
CC1CCc2cc(F)cc3c(=O)c(C(=O)O)cn1c23 (stereo not given) | -2.56% [at 70.9 µM] (inactive) | –
CCOC(=O)CC(C)C | -1.34% (inactive) | –
CC(C)=CCCC(C)CC=O (stereo not given) | -1.89% (inactive) | –
Cc1cc(NC(=O)C(=O)O)cc(C)c1Oc1ccc(O)c2c1CCC2 | 1.75% (inactive) | –
CCCCCOC(=O)c1ccc(O)cc1 | – | 114 µM (active)
CCCCCCCCCCCCCCC1CO1 (stereo not given) | 1.01% (inactive) | –
CC(C)NCC(O)COc1ccc(CC(N)=O)cc1 (stereo not given) | -4.72% (inactive) | –

SMILES | activity change, negative = cytotoxicity | Potency
CCCCOc1ccc(CC(=O)NO)cc1 | 1.21% [at 70.9 µM] (inactive) | –
Cc1ccc(O)c([C@H](CCN(C(C)C)C(C)C)c2ccccc2)c1 | -0.621% [at 70.9 µM] (inactive) | –
O=C=NC1CCC(CC2CCC(N=C=O)CC2)CC1 (stereo not given) | -6.93% (inactive) | –
CN(C(=O)CCCOc1ccc2[nH]c(=O)ccc2c1)C1CCCCC1 | -12.7% [at 70.9 µM] (inactive) | –
C=C(C)C(=O)OCCOc1ccccc1 | 0.533% (inactive) | –
Cc1ccc(C(=O)C(C)CN2CCCCC2)cc1 (stereo not given) | -2.98% [at 70.9 µM] (inactive) | –
CC(=O)[C@@]1(O)CC[C@H]2[C@@H]3C[C@H](C)C4=CC(=O)CC[C@]4(C)[C@H]3CC[C@@]21C | -2.56% [at 70.9 µM] (inactive) | –
Oc1ccc(Sc2ccc(O)cc2)cc1 | 2.29% (inactive) | –
COc1ccccc1OC(=O)Oc1ccccc1OC | -4.01% [at 70.9 µM] (inactive) | –
C[Si](C)O[Si](C)(C)O[Si](C)(C)O[Si](C)C | 0.976% (inactive) | –
CN1CCC(=C2c3ccccc3C=Cc3ccccc32)CC1 | -8.66% [at 70.9 µM] (inactive) | –
O=[N+]([O-])c1cc[n+]([O-])cc1 | -0.233% (inactive) | –
O=CNc1ccccc1 | -1.75% (inactive) | –
CC(=O)O[C@@H]1C(=O)O[C@@H]2[C@H]1OC(=O)[C@@H]2OC(C)=O | -0.39% [at 70.9 µM] (inactive) | –
CCOc1cc(OCC)c(C(=O)CCC(=O)O)cc1OCC | -0.237% [at 70.9 µM] (inactive) | –
C1CCC2OC2C1 (stereo not given) | 2.48% (inactive) | –
CC(C)c1ccccc1C(C)C | -0.66% (inactive) | –
CC(=O)/C=C/C1C(C)=CCCC1(C)C (stereo not given) | -1.53% (inactive) | –
CC(C)(C)c1cc(CCC(=O)OCC(COC(=O)CCc2cc(C(C)(C)C)c(O)c(C(C)(C)C)c2)(COC(=O)CCc2cc(C(C)(C)C)c(O)c(C(C)(C)C)c2)COC(=O)CCc2cc(C(C)(C)C)c(O)c(C(C)(C)C)c2)cc(C(C)(C)C)c1O | -4.28% [at 70.9 µM] (inactive) | –
N=C(N=C(N)N)N1CCOCC1 | -4.98% [at 70.9 µM] (inactive) | –
